Measurements reported in PubChem BioAssay AID1159580 (chemical genetic matrix, 2015).
“And” between values parts separate entries of the source, which are not always exact repeats. Identical values can stand only once. Hit rate of the full screen: of about 5,500 compounds, about 2,000 (36%) were called active. Another 18% or so got no clear call; they are omitted. Rule as the data show it: active = normalized growth mostly below about 0.91 (no sharp cut-off); inconclusive = no clear call, values can overlap the other calls; inactive = mostly above about 0.92. Some of the results follow.

Assay: chemical genetic growth profiling, strain panel (AID 1159580);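 also: tested at 20 µM; growth read once vehicle control cultures reached saturation at 30 °C; 1 = growth at the plate median or of vehicle wells; lower values mean less growth of the strain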
Settings: S. cerevisiae deletion strains, growth OD
[1] = locus YAL013W, strain DEP1, stronger effect = lower value

Measured: normalized growth

CCC(C)[C@H]1O[C@]2(C=C[C@@H]1C)C[C@@H]1C[C@@H](C/C=C(\C)[C@@H](OC3C[C@H](OC)C(O[C@H]4C[C@H](OC)[C@@H](O)[C@H](C)O4)[C@H](C)O3)[C@@H](C)/C=C/C=C3\CO[C@@H]4[C@H](O)C(C)=C[C@@H](C(=O)O1)[C@]34O)O2 (some centres undefined)
inactive: locus YAL021C, strain ccr4, stronger effect = lower value 0.919 | locus YAL026C, strain drs2, stronger effect = lower value 0.954 | locus YAL030W, strain snc1, stronger effect = lower value 0.984 | locus YBL061C, strain skt5, stronger effect = lower value 0.964 | locus YBR171W, strain sec66, stronger effect = lower value 1 | locus YBR229C, strain ROT2, stronger effect = lower value 0.997 | locus YBR231C, strain swc5, stronger effect = lower value 0.947 | locus YCL061C, strain MRC1, stronger effect = lower value 0.976 | locus YCR088W, strain abp1, stronger effect = lower value 0.981 | locus YDL005C, strain med2, stronger effect = lower value 0.971 | locus YDL040C, strain nat1, stronger effect = lower value 0.983 | locus YDL101C, strain DUN1, stronger effect = lower value 0.933 | locus YDL185W, strain tfp1, stronger effect = lower value 1.02 | locus YDR001C, strain nth1, stronger effect = lower value 0.996 | locus YDR069C, strain doa4, stronger effect = lower value 1.02 | locus YDR101C, strain arx1, stronger effect = lower value 0.959 | locus YDR159W, strain sac3, stronger effect = lower value 0.915 | locus YDR297W, strain sur2, stronger effect = lower value 0.989 | locus YDR334W, strain swr1, stronger effect = lower value 0.982 | locus YDR335W, strain msn5, stronger effect = lower value 0.996 | locus YDR392W, strain spt3, stronger effect = lower value 0.855 | locus YEL003W, strain gim4, stronger effect = lower value 0.928 | locus YEL037C, strain rad23, stronger effect = lower value 0.973 | locus YEL061C, strain CIN8 (second series), stronger effect = lower value 0.973 | locus YEL061C, strain CIN8, stronger effect = lower value 0.933 | locus YER015W, strain faa2, stronger effect = lower value 0.957 | locus YER110C, stronger effect = lower value 1.03 | locus YER111C, strain swi4, stronger effect = lower value 0.997 | locus YER155C, strain BEM2 (second series), stronger effect = lower value 1.07 | locus YER155C, strain BEM2, stronger effect = lower value 0.966 | locus YER167W, strain BCK2, stronger effect = lower value 0.913 | locus YFR010W, strain ubp6, stronger effect = lower value 1 | locus YGL078C, strain dbp3, stronger effect = lower value 1.01 | locus YGL167C, strain pmr1, stronger effect = lower value 1.01 | locus YGL173C, strain kem1, stronger effect = lower value 0.967 | locus YGL227W, strain vid30, stronger effect = lower value 1 | locus YGL240W, strain doc1, stronger effect = lower value 1.06 | locus YGR135W, strain pre9, stronger effect = lower value 1.03 | locus YGR252W, strain gcn5, stronger effect = lower value 0.939 | locus YHR013C, strain ard1, stronger effect = lower value 0.847 | locus YHR027C, strain rpn1, stronger effect = lower value 0.977 | locus YHR079C, strain IRE1, stronger effect = lower value 0.966 | locus YHR094C, strain hxt1, stronger effect = lower value 1.01 | locus YHR200W, strain rpn10, stronger effect = lower value 1.01 | locus YIL073C, strain SPO22, stronger effect = lower value 0.817 | locus YIL125W, strain kgd1, stronger effect = lower value 0.994 | locus YJL092W, strain hpr5, stronger effect = lower value 0.967 | locus YJL115W, strain asf1, stronger effect = lower value 1 | locus YJL129C, strain trk1, stronger effect = lower value 0.955 | locus YJL134W, strain LCB3, stronger effect = lower value 1.01 | locus YJL154C, strain vps35, stronger effect = lower value 1 | locus YJL166W, strain qcr8, stronger effect = lower value 0.916 | locus YJL168C, strain set2, stronger effect = lower value 1.02 | locus YJL187C, strain SWE1, stronger effect = lower value 0.951 | locus YJR043C, strain POL32, stronger effect = lower value 0.932 | locus YJR066W, strain TOR1, stronger effect = lower value 0.973 | locus YJR075W, strain HOC1, stronger effect = lower value 0.906 | locus YKL009W, strain mrt4, stronger effect = lower value 1.01 | locus YKL068W, stronger effect = lower value 0.995 | locus YKL085W, strain MDH1 (second series), stronger effect = lower value 0.981 | locus YKL085W, strain MDH1, stronger effect = lower value 0.981 | locus YKL160W, strain elf1, stronger effect = lower value 0.969 | locus YKR026C, strain gcn3, stronger effect = lower value 0.996 | locus YKR091W, strain srl3, stronger effect = lower value 0.989 | locus YLL001W, strain dnm1, stronger effect = lower value 0.983 | locus YLL041C, strain sdh2, stronger effect = lower value 0.98 | locus YLR027C, strain aat2, stronger effect = lower value 0.936 | locus YLR102C, strain apc9, stronger effect = lower value 1.02 | locus YLR113W, strain HOG1, stronger effect = lower value 0.975 | locus YLR357W, strain rsc2, stronger effect = lower value 1.03 | locus YLR370C, strain arc18, stronger effect = lower value 0.985 | locus YLR371W, strain rom2, stronger effect = lower value 1.03 | locus YLR384C, strain iki3, stronger effect = lower value 1.02 | locus YML016C, strain PPZ1, stronger effect = lower value 1 | locus YML032C, strain rad52, stronger effect = lower value 0.915 | locus YML120C, strain ndi1, stronger effect = lower value 0.955 | locus YML124C, strain tub3, stronger effect = lower value 1.01 | locus YMR058W, strain fet3, stronger effect = lower value 1 | locus YMR078C, strain ctf18, stronger effect = lower value 0.98 | locus YMR125W, strain sto1, stronger effect = lower value 1.03 | locus YMR129W, stronger effect = lower value 0.996 | locus YMR223W, strain ubp8, stronger effect = lower value 0.953 | locus YMR231W, strain pep5, stronger effect = lower value 0.984 | locus YNL067W, strain RPL9B, stronger effect = lower value 0.904 | locus YNL183C, strain NPR1, stronger effect = lower value 0.926 | locus YNL209W, strain ssb2, stronger effect = lower value 0.937 | locus YNL248C, strain rpa49, stronger effect = lower value 0.926 | locus YNL250W, strain rad50, stronger effect = lower value 1.02 | locus YNL271C, strain bni1, stronger effect = lower value 1.01 | locus YNL298W, strain CLA4, stronger effect = lower value 1.04 | locus YNL322C, strain KRE1 (second series), stronger effect = lower value 0.935 | locus YNR049C, strain mso1, stronger effect = lower value 0.987 | locus YNR052C, strain pop2, stronger effect = lower value 0.952 | locus YOL012C, strain htz1 0.305 | locus YOL147C, strain pex11, stronger effect = lower value 0.935 | locus YOR001W, strain rrp6, stronger effect = lower value 1 | locus YOR061W, strain CKA2, stronger effect = lower value 0.891 | locus YOR080W, strain dia2, stronger effect = lower value 0.997 | locus YOR083W, strain WHI5, stronger effect = lower value 0.901 | locus YOR106W, strain vam3, stronger effect = lower value 0.984 | locus YOR136W, strain idh2, stronger effect = lower value 0.936 | locus YOR144C, strain elg1, stronger effect = lower value 0.97 | locus YOR231W, strain MKK1, stronger effect = lower value 0.945 | locus YOR265W, strain rbl2, stronger effect = lower value 0.98 | locus YOR316C, strain cot1, stronger effect = lower value 1.01 | locus YPL078C, strain atp4, stronger effect = lower value 0.982 | locus YPL240C, strain hsp82, stronger effect = lower value 0.931 | locus YPL256C, strain CLN2, stronger effect = lower value 0.955 | locus YPR119W, strain clb2, stronger effect = lower value 1.02 | locus YPR141C, strain kar3, stronger effect = lower value 0.997
0.722 (active) and 0.976 (inactive): locus YJL095W, strain BCK1, stronger effect = lower value
active: [1] 0.804 | locus YBR009C, strain hhf1, stronger effect = lower value 0.809 | locus YBR021W, strain FUR4, stronger effect = lower value 0.838 | locus YBR023C, strain chs3, stronger effect = lower value 0.889 | locus YBR279W, strain paf1, stronger effect = lower value 0.882 | locus YCL011C, strain gbp2, stronger effect = lower value 0.817 | locus YCL016C, strain dcc1, stronger effect = lower value 0.86 | locus YCL029C, strain bik1, stronger effect = lower value 0.889 | locus YCL069W, strain vba3, stronger effect = lower value 0.898 | locus YDL035C, strain GPR1, stronger effect = lower value 0.847 | locus YDL074C, strain BRE1, stronger effect = lower value 0.669 | locus YDL134C, strain PPH21, stronger effect = lower value 0.853 | locus YDL192W, strain arf1, stronger effect = lower value 0.847 | locus YDR137W, strain rgp1, stronger effect = lower value 0.499 | locus YDR162C, strain NBP2, stronger effect = lower value 0.769 | locus YDR195W, strain ref2 1.32 [resistant] | locus YDR318W, strain mcm21, stronger effect = lower value 0.853 | locus YDR388W, stronger effect = lower value 0.857 | locus YDR502C, strain sam2, stronger effect = lower value 0.841 | locus YER016W, strain bim1, stronger effect = lower value 0.911 | locus YGL086W, strain mad1, stronger effect = lower value 0.8 | locus YGL248W, strain PDE1, stronger effect = lower value 0.797 | locus YGL253W, strain hxk2, stronger effect = lower value 0.743 | locus YHR079C, strain IRE1 (second series), stronger effect = lower value 0.87 | locus YHR129C, strain ARP1, stronger effect = lower value 0.814 | locus YHR142W, strain chs7, stronger effect = lower value 0.864 | locus YIL066C, strain RNR3, stronger effect = lower value 0.742 | locus YIR030C, strain dcg1, stronger effect = lower value 0.904 | locus YJL095W, strain BCK1 (second series), stronger effect = lower value 0.891 | locus YJL164C, strain tpk1, stronger effect = lower value 0.795 | locus YJL187C, strain SWE1 (second series), stronger effect = lower value 0.791 | locus YKR001C, strain vps1, stronger effect = lower value 0.253 | locus YLL026W, stronger effect = lower value 0.886 | locus YLR039C, strain RIC1, stronger effect = lower value 0.274 | locus YLR058C, strain SHM2, stronger effect = lower value 0.881 | locus YLR221C, strain rsa3, stronger effect = lower value 0.832 | locus YLR258W, strain gsy2, stronger effect = lower value 0.849 | locus YLR262C, strain YPT6 (second series), stronger effect = lower value 0.418 | locus YLR262C, strain YPT6, stronger effect = lower value 0.214 | locus YLR268W, strain sec22, stronger effect = lower value 0.695 | locus YLR320W, strain mms22, stronger effect = lower value 0.828 | locus YLR330W, strain CHS5, stronger effect = lower value 0.893 | locus YLR342W, strain FKS1 (second series), stronger effect = lower value 0.452 | locus YLR342W, strain FKS1, stronger effect = lower value 0.681 | locus YLR418C, strain cdc73, stronger effect = lower value 0.824 | locus YMR205C, strain PFK2, stronger effect = lower value 0.77 | locus YMR307W, strain GAS1, stronger effect = lower value 0.323 | locus YNL071W, strain lat1, stronger effect = lower value 0.824 | locus YNL153C, strain GIM3, stronger effect = lower value 0.821 | locus YNL233W, strain BNI4, stronger effect = lower value 0.849 | locus YNL307C, strain MCK1, stronger effect = lower value 0.46 | locus YOR069W, strain VPS5, stronger effect = lower value 0.92 | locus YOR070C, strain gyp1, stronger effect = lower value 0.837 | locus YOR184W, strain ser1, stronger effect = lower value 0.698 | locus YOR270C, strain vph1, stronger effect = lower value 0.59 | locus YOR290C, strain snf2, stronger effect = lower value 0.864 | locus YPL051W, strain arl3, stronger effect = lower value 0.676 | locus YPL055C, strain LGE1, stronger effect = lower value 0.627 | locus YPL106C, strain sse1, stronger effect = lower value 1.38 [resistant] | locus YPR163C, strain tif3, stronger effect = lower value 0.897 | locus YPR167C, strain met16, stronger effect = lower value 0.862 | strain wtn01, stronger effect = lower value 0.76
0.865 (active) and 0.98 (inactive): locus YHR030C, strain SLT2, stronger effect = lower value

CC[C@@H](C)[C@H]1O[C@]2(CC[C@@H]1C)C[C@@H]1C[C@@H](C/C=C(\C)[C@@H](O[C@H]3C[C@H](OC)[C@@H](O[C@H]4C[C@H](OC)[C@@H](O)[C@H](C)O4)[C@H](C)O3)[C@@H](C)/C=C/C=C3\CO[C@@H]4[C@H](O)C(C)=C[C@@H](C(=O)O1)[C@]34O)O2
active: [1] 0.732 | locus YDR363W, strain ESC2, stronger effect = lower value 0.613 | locus YPL241C, strain CIN2, stronger effect = lower value 0.869
inactive: locus YAL040C, strain CLN3, stronger effect = lower value 1.01 | locus YCL061C, strain MRC1 (second series), stronger effect = lower value 0.948 | locus YER002W, strain NOP16, stronger effect = lower value 1.02 | locus YNL175C, strain NOP13, stronger effect = lower value 1.01 | locus YNL197C, strain WHI3, stronger effect = lower value 1.02 | locus YNL224C, strain SQS1, stronger effect = lower value 0.993 | locus YOR083W, strain WHI5 (second series), stronger effect = lower value 0.981
